Assay outcomes deposited in PubChem by National Center for Advancing Translational Sciences (NCATS).
The list is not random: actives were taken first. Their share in the collection is about 14%.
Sm TGR inh: blocks Schistosoma mansoni thioredoxin glutathione reductase; Q962Y6; purified TGR, DTNB reduction, TNB absorbance 405 nm; Potency, µM (doses to about 114 µM), for the others: at the highest dose activity change, negative = inhibition, actives largely listed as inhibitors; 360,000 compounds, 3% hits; further: potency means the concentration at half of the fitted maximal effect; nearly all actives have a fitted effect of over 60% in size
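TGR 20 nM + NADPH 100 uM (dispensed conc.), cpd preinc 15 min RT; start with NADPH (500 uM addition) then DTNB (15 mM addition). Kinetic TNB absorbance, 405 nm filter. Four-parameter Hill fit across titration.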
FBPA Giardia inh: inhibitors of Giardia lamblia fructose-1,6-bisphosphate aldolase; A8B2U2; purified Giardia FBPA; Potency, µM (highest dose often 59.6 µM), for the others: at the highest dose activity, negative = inhibition, usual class: inhibitors; 290,000 compounds, 0.71% hits; further: potency means the concentration at half of the fitted maximal effect; nearly all actives have a fitted effect of over 55% in size
Target sequence (A8B2U2 whole entry, looked up): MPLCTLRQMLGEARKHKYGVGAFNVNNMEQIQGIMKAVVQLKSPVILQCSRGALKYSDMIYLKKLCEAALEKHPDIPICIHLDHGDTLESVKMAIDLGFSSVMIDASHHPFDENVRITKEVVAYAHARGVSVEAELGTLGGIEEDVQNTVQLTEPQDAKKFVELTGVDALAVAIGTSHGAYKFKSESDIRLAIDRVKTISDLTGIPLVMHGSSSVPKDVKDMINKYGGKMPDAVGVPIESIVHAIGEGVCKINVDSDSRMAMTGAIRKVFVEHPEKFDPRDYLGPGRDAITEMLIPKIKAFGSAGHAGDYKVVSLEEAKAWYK
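40 nM FBPA preincubated 10 min at RT with compound (up to 57.5 uM final), then substrate plus GAPDH/TPI/NAD/arsenate coupling and diaphorase/resazurin added. Fluorescence read after 20 min at RT, 525/598 nm.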
Pf growth 96h: P. falciparum growth inhibition at 96 hour, primary screen for plastid delayed-death inhibitors | P. falciparum luciferase reporter growth, 96 h | Potency, µM (series often up to 28.7 µM), for inactives: at the top dose activity change, negative = inhibition, hits mostly inhibitors | 320,000 compounds, 6.9% hits | AID 504834; further: potency means the concentration at half of the fitted maximal effect
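Parasite growth measured via integrated firefly luciferase reporter in P. falciparum. Infected erythrocytes at 2% hematocrit, 0.05% parasitemia final were treated 96 hours at 37 C under 5% CO2, and luminescence was read.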
Pf growth 48h: inhibits P. falciparum growth in the first generation, 48 h; Potency, µM (titrated, usually from 28.7 µM), without a hit: at the highest dose activity change, negative = inhibition, most hits filed as inhibitors; P. falciparum luciferase growth in erythrocytes, 48 h; 310,000 compounds, 5.9% hits; further: potency means the concentration at half of the fitted maximal effect
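Here the parasites carry a stable luciferase gene and grow inside erythrocytes in Albumax-based RPMI medium with compound for one erythrocytic cycle. Activity is scored as loss of luminescent signal.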
HCMV antiviral: inhibitors of human cytomegalovirus. HFF cells, HCMV-luciferase reporter, 72 h; hits give low values. activity change, negative = inhibition, % at 57.5 µM. 410,000 compounds, 4.5% hits. AID 1259415; in the data active means activity change below about -60%; inconclusive means no clear call, values can overlap the other calls; inactive means above about -39%
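Two-dose cell screen: HFF monolayers treated with compounds and infected with luciferase-expressing HCMV at 1 PFU/cell, 72 h at 37C, then lysed for luciferase measurement.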
Numbers without * were called inactive; ? = inconclusive; · = no result shown; [ ] = another dose, or the depositor's remark. Unless noted, the call rests on the fitted dose curve; in most records, active means well fitted curve in the direction sought with a large enough effect; inconclusive means small, poorly fitted or top-dose-only effect, or another doubt; inactive means no such curve, though single readings can be large; an effect the other way counts as inactive or inconclusive. On the % scale 0 is the no-effect control and ±100 the full control effect.

SMILES	Sm TGR inh	FBPA Giardia inh	Pf growth 96h	Pf growth 48h	HCMV antiviral
C/C(=N\NC(=S)Nc1ccccc1C)c1cc2ccccc2o1	5.5%	3.1%	7.38µM*	?	?
N#C/C(=C\c1ccc([N+](=O)[O-])o1)C(=O)Nc1ccc(F)cc1	·	?	4.5%	-11.5%	-77.9*
CC(=O)N1CCN(C(=O)COC(=O)CNC(=O)c2ccc(C)cc2)CC1	-1.9%	·	-15.2%	-9.8%	3.2
CCCn1cnc2scc(-c3ccc(C)c(C)c3)c2c1=O	-24.6%	-1.2%	10.4µM*	2.4%	-15.3
CCN(CC(=O)NCC1CCCO1)S(=O)(=O)c1ccc2ccccc2c1 (centres undefined)	4.4%	-2.9%	-17.8%	13.9%	33.9
CC1CCCCC1NS(=O)(=O)c1ccc(S(=O)(=O)NCc2ccncc2)cc1 (centres undefined)	-11.5%	-10.0%	?	14.7µM*	·
O=C(/C=C\Nc1ccc(Br)cc1)c1cccnc1	4.7%	-0.2%	304.6%	285.4%	97.3
C/C(=N\NC(=O)c1ccco1)c1cc(Cl)sc1Cl	-24.4%	·	43.6%	38.7%	-13.2
O=C(CN1C(=O)NC2(CCCC2)C1=O)Nc1cccc(-c2nnc3n2CCCCC3)c1	-0.1%	1.5%	7.38µM*	-5.7%	3.2
CC1(CCc2ccccc2)NC(=O)N(CC(=O)Nc2ccccc2C#N)C1=O (centres undefined)	5.1%	·	12.0%	-1.5%	4.1
COCCN1C(=O)COCc2cc(-c3cnn(C)c3)ccc21	·	·	·	·	20.7
O=C(NN1c2ccccc2CCc2ccccc21)c1ccccc1Br	12.2%	0.5%	11.7µM*	?	41.3
CC#CC(=O)N1CCCC(Cc2cccc(OC)c2)(C(=O)OCC)C1 (centres undefined)	2.5%	-0.2%	6.57µM*	?	-14.5
O=C(c1cccc(C(F)(F)F)c1)C1CCCN(Cc2ncc[nH]2)C1 (centres undefined)	0.0%	13.3%	?	-10.6%	-21.8
O=C(C1CC(=O)N(c2ccc(F)cc2)C1)N1CCC(c2nc3ccccc3[nH]2)CC1 (centres undefined)	-4.0%	·	8.28µM*	?	-20.9
Cc1c(C)n(C)c2ccc(C(=O)NCCCN3CCN(c4ccccc4F)CC3)cc12	-16.2%	14.2%	-20.1%	10.4µM*	0.0
COc1ccc(S(=O)(=O)N2CCN(c3ccccc3OC)CC2)cc1C(=O)N1CCCCC1	5.1%	7.5%	31.2%	-15.7%	-2.3
CCOc1cc(C2c3c(n[nH]c3C)C(=O)N2c2ccc(Br)cc2)ccc1O (centres undefined)	11.2µM*	-5.3%	13.1µM*	7.7%	?
CC1(C)CC(=O)C2=C(C1)OC(N)=C(C#N)C2c1cn(-c2ccccc2)nc1-c1ccccc1 (centres undefined)	-6.7%	-4.4%	?	-7.8%	9.0
COc1cccc2ccc(CC(O)(c3ccccc3)c3ccccc3)nc12	·	·	·	·	42.8
O=C(Cn1c(=O)n(Cc2ccco2)c(=O)c2c3c(sc21)CCCCC3)Nc1ccccc1	10µM*	-8.2%	11.7µM*	?	-14.7
Cc1ccccc1NC(=O)CN1C(=O)NC2(CCCCCCC2)C1=O	-3.3%	·	56.6%	2.9%	-97.5*
CC12CCCCC1(O)[N+](=O)C1=C(CCCC1)N2[O-] (centres undefined)	?	?	4.15µM*	10.2%	37.2
Cc1cc(C)c(NC(=O)CN2C(=O)NC3(CCc4ccccc43)C2=O)c(Cl)c1 (centres undefined)	·	·	·	·	-13.5
CCN(c1ccc(C)cc1)S(=O)(=O)c1nnc(NC(=O)c2ccco2)s1	22.4µM*	17.9%	?	-8.3%	-5.7
SMILES	Sm TGR inh	FBPA Giardia inh	Pf growth 96h	Pf growth 48h	HCMV antiviral
COc1ccc(N2CCN(CCCNC(=O)Nc3ccccc3)CC2)cc1	4.8%	-1.9%	-1.5%	·	-15.1
COc1cc(C(=O)NCC(=O)NC(C)CCc2ccccc2)cc(OC)c1OC (centres undefined)	5.1%	·	-4.6%	8.8%	-28.1
CCN(CC)CCN(C(=O)c1ccc2c(c1)CCCC2)c1nc2c(C)cccc2s1	-0.8%	-28.7%	?	9.28µM*	-29.0
Fc1ccc(-n2ncc3c(Nc4cccc(Cl)c4)ncnc32)cc1	5.3%	·	·	·	-65.6*
Cc1coc2c1C(=O)C(=O)c1c-2ccc2c(C)cccc12	8.91µM*	1.26µM*	?	?	·
Nc1nc(-c2ccco2)c(-c2ccco2)s1	20µM*	?	?	?	-25.7
COc1cccc([C@@H]2Oc3ccc(Br)cc3C(=O)[C@H]2OC(=O)NCCOc2ccccc2)c1	·	1.3%	·	·	·
Cc1ccc(C2=NCCn3nc4cc([N+](=O)[O-])ccc4c32)cc1	39.8µM*	·	-41.9%	?	1.0
COC(=O)C1=C(c2cccc(OCc3ccccc3)c2)C[C@@H]2CC[C@H]1N2C(=O)NCc1cc(C)oc1C(F)(F)F	-1.3%	·	?	4.65µM*	-15.4
COC(=O)C1=C(c2cccc(OCc3ccccc3)c2)C[C@@H]2CC[C@H]1N2C(=O)NCc1ccccc1OC	1.2%	·	?	7.38µM*	-88.4*
CC(=O)c1cc(O)c2ccccc2c1O	8.91µM*	?	?	?	84.9
CCc1c(C)nc(N)nc1N1N=C1SCC(=O)OC	10.6%	-3.6%	?	2.6%	-60.5*
CCOC(=O)C1(Cc2cccc(OC)c2)CCN(Cc2cnc(C)s2)CC1	-22.1%	-15.9%	9.28µM*	?	25.2
CCCn1c(=O)c2sccc2n2c(CCCC(=O)Nc3ccccc3OCC)nnc12	-4.7%	·	·	·	15.6
CCOC(=O)C1(Cc2cccc(Cl)c2)CCCN(C(=O)c2cn[nH]c2)C1 (centres undefined)	2.7%	3.5%	7.2%	?	-27.1
Cc1nc2ccccn2c1C(=O)CSc1ccc(Cl)cc1Cl	-30.7%	1.2%	?	-0.2%	-34.9
COc1ccc(-n2c(SCC(=O)C(C)(C)C)nc3c(sc(=S)n3-c3ccccc3)c2=O)c(OC)c1	-10.6%	2.0%	0.0%	2.08µM*	?
CCC(C)N(C(=O)c1csnn1)C(C(=O)NCc1ccc(F)cc1)c1ccccc1F (centres undefined)	-8.5%	-3.6%	2.0%	-12.5%	?
O=C(CN1C(=O)NC2(CCCCCCC2)C1=O)Nc1cccc(Br)c1	·	·	·	·	91.4
CCn1ccnc1CN1CCCC(C(=O)c2cccc(C(F)(F)F)c2)C1 (centres undefined)	8.7%	6.5%	13.0%	9.28µM*	-35.3
Cn1nnnc1SCC(=O)Nc1ccc(S(=O)(=O)N2CCOCC2)cc1	-3.7%	4.4%	-21.1%	-16.8%	?
CCOc1ccc(-n2cnc3scc(-c4ccc(OC)c(OC)c4)c3c2=O)cc1	-7.4%	-0.8%	2.62µM*	?	54.5
COCCn1c(SCC(=O)c2c[nH]c3ccccc23)nc2cc(C(=O)NC(C)C)ccc2c1=O	-28.9%	·	·	·	24.4
